Source: PubChem BioAssay AID1159580 (chemical genetic matrix, 2015)
Where “and” joins values, the source holds several entries; their conditions need not be identical. Identical values can stand only once. The campaign covered roughly 5,500 compounds. About 2,000 (36%) were called active. About 18% were inconclusive and are not listed. No stated cut-off is given here; in the data, active means normalized growth mostly below about 0.91 (no sharp cut-off); inconclusive means no clear call, values can overlap the other calls; inactive means mostly above about 0.92. The list shows a part of the results.

Test: chemical genetic growth profiling, strain panel (AID 1159580);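 further: tested at 20 µM; growth read once vehicle control cultures reached saturation at 30 °C; 1 = growth at the plate median or of vehicle wells; lower values mean less growth of the strain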
Details: S. cerevisiae deletion strains, growth OD

Measured: normalized growth

CC[N+]1(C)CCCC(OC(=O)C(O)(c2ccccc2)c2ccccc2)C1 (stereo not given)
inactive: locus YAL013W, strain DEP1, active compounds read low 1.01 | locus YAL021C, strain ccr4, active compounds read low 1.01 | locus YAL026C, strain drs2, active compounds read low 1.03 | locus YAL030W, strain snc1, active compounds read low 1.02 | locus YBL061C, strain skt5, active compounds read low 1.03 | locus YBR009C, strain hhf1, active compounds read low 1.02 | locus YBR021W, strain FUR4, active compounds read low 1.02 | locus YBR023C, strain chs3, active compounds read low 1.02 | locus YBR171W, strain sec66, active compounds read low 1.03 | locus YBR229C, strain ROT2, active compounds read low 1.01 | locus YBR231C, strain swc5, active compounds read low 1.03 | locus YBR279W, strain paf1, active compounds read low 1.02 | locus YCL011C, strain gbp2, active compounds read low 1.03 | locus YCL016C, strain dcc1, active compounds read low 1.01 | locus YCL029C, strain bik1, active compounds read low 1.02 | locus YCL061C, strain MRC1, active compounds read low 1.02 | locus YCL069W, strain vba3, active compounds read low 1.03 | locus YCR088W, strain abp1, active compounds read low 1.02 | locus YDL005C, strain med2, active compounds read low 1.03 | locus YDL035C, strain GPR1, active compounds read low 1.02 | locus YDL040C, strain nat1, active compounds read low 1.01 | locus YDL074C, strain BRE1, active compounds read low 1 | locus YDL101C, strain DUN1, active compounds read low 1.01 | locus YDL134C, strain PPH21, active compounds read low 1.02 | locus YDL185W, strain tfp1, active compounds read low 1.01 | locus YDL192W, strain arf1, active compounds read low 1.02 | locus YDR001C, strain nth1, active compounds read low 1.02 | locus YDR069C, strain doa4, active compounds read low 1.03 | locus YDR101C, strain arx1, active compounds read low 1.02 | locus YDR137W, strain rgp1, active compounds read low 1.07 | locus YDR159W, strain sac3, active compounds read low 1 | locus YDR162C, strain NBP2, active compounds read low 1.01 | locus YDR195W, strain ref2 1.01 | locus YDR297W, strain sur2, active compounds read low 1.02 | locus YDR318W, strain mcm21, active compounds read low 1 | locus YDR334W, strain swr1, active compounds read low 1.03 | locus YDR335W, strain msn5, active compounds read low 1.03 | locus YDR388W, active compounds read low 1.02 | locus YDR392W, strain spt3, active compounds read low 0.931 | locus YDR502C, strain sam2, active compounds read low 1.01 | locus YEL003W, strain gim4, active compounds read low 1.02 | locus YEL037C, strain rad23, active compounds read low 1.02 | locus YEL061C, strain CIN8 (second series), active compounds read low 1.02 | locus YEL061C, strain CIN8, active compounds read low 1.01 | locus YER015W, strain faa2, active compounds read low 1.02 | locus YER016W, strain bim1, active compounds read low 1.02 | locus YER110C, active compounds read low 1.02 | locus YER111C, strain swi4, active compounds read low 1.03 | locus YER155C, strain BEM2 (second series), active compounds read low 1.01 | locus YER155C, strain BEM2, active compounds read low 1 | locus YER167W, strain BCK2, active compounds read low 1.01 | locus YFR010W, strain ubp6, active compounds read low 1.03 | locus YGL078C, strain dbp3, active compounds read low 1.02 | locus YGL086W, strain mad1, active compounds read low 1 | locus YGL167C, strain pmr1, active compounds read low 1.03 | locus YGL173C, strain kem1, active compounds read low 1.04 | locus YGL227W, strain vid30, active compounds read low 1.03 | locus YGL240W, strain doc1, active compounds read low 1.03 | locus YGL248W, strain PDE1, active compounds read low 1 | locus YGL253W, strain hxk2, active compounds read low 1.03 | locus YGR078C, strain PAC10, active compounds read low 1 | locus YGR135W, strain pre9, active compounds read low 1.02 | locus YGR229C, strain SMI1, active compounds read low 1.01 | locus YGR252W, strain gcn5, active compounds read low 1 | locus YHR013C, strain ard1, active compounds read low 1.04 | locus YHR027C, strain rpn1, active compounds read low 1.02 | locus YHR030C, strain SLT2, active compounds read low 1.01 and 1.02 | locus YHR079C, strain IRE1 (second series), active compounds read low 1.01 | locus YHR079C, strain IRE1, active compounds read low 1.03 | locus YHR094C, strain hxt1, active compounds read low 1.01 | locus YHR129C, strain ARP1, active compounds read low 0.999 | locus YHR142W, strain chs7, active compounds read low 1.03 | locus YHR200W, strain rpn10, active compounds read low 1.01 | locus YIL066C, strain RNR3, active compounds read low 1.02 | locus YIL073C, strain SPO22, active compounds read low 1.07 | locus YIL125W, strain kgd1, active compounds read low 1 | locus YIR030C, strain dcg1, active compounds read low 1.01 | locus YJL092W, strain hpr5, active compounds read low 1.02 | locus YJL095W, strain BCK1 (second series), active compounds read low 1.01 | locus YJL095W, strain BCK1, active compounds read low 0.998 and 1.03 | locus YJL115W, strain asf1, active compounds read low 1.03 | locus YJL129C, strain trk1, active compounds read low 1.04 | locus YJL134W, strain LCB3, active compounds read low 1 | locus YJL154C, strain vps35, active compounds read low 1.02 | locus YJL164C, strain tpk1, active compounds read low 1.01 | locus YJL166W, strain qcr8, active compounds read low 1.03 | locus YJL168C, strain set2, active compounds read low 1.01 | locus YJL187C, strain SWE1 (second series), active compounds read low 1.01 | locus YJL187C, strain SWE1, active compounds read low 1.02 | locus YJR043C, strain POL32, active compounds read low 1.04
